From PubChem BioAssay (NCI)
Compounds without any hit were thinned out: in the full panel of roughly 83,000, 20% have a hit.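 Cells were grown in 96-well plates and exposed to the test compound at a single concentration for 48 hours; results are reported as percent growth, with values below 10 considered active.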 Values without a mark were called inactive. Calls of active or inactive are those of the source.

How the values were obtained:
Experiment in all cases: NCI-60 one-dose screen, 48 h (100 = growth as untreated, 0 = no growth, -100 = all killed)
Conditions in all cases: 10 µM unless noted
[1] = system: SR leukemia
[2] = system: OVCAR-8 ovarian
[3] = system: OVCAR-5 ovarian
[4] = system: OVCAR-4 ovarian
[5] = system: IGROV1 ovarian
[6] = system: OVCAR-3 ovarian
[7] = system: HS 578T breast
[8] = system: NCI/ADR-RES ovarian
[9] = system: T-47D breast
[10] = system: BT-549 breast
[11] = system: MDA-MB-435 melanoma
[12] = system: SW-620 colon
[13] = system: MCF7 breast
[14] = system: HCT-116 colon
[15] = system: HCC-2998 colon
[16] = system: KM12 colon
[17] = system: SK-OV-3 ovarian

| SMILES | growth [1] | growth [2] | growth [3] [%] | growth [4] | growth [5] | growth [6] | growth [7] | growth [8] | growth [9] | growth [10] [%] | growth [11] | growth [12] | growth [13] | growth [14] | growth [15] | growth [16] | growth [17] [%] |
| --- | --- | --- | --- | --- | --- | --- | --- | --- | --- | --- | --- | --- | --- | --- | --- | --- | --- |
| COc1ccc(OC)c(/C=C2\Oc3cc(OCCN4CCC(Cc5ccccc5)CC4)ccc3C2=O)c1 | 2.46% (active) | 78% | 92.1 | 93.8% | 76.2% | 89.8% | 82.2% | 80.2% | 63.1% | 89.8 | 87.3% | 74.5% | 77.3% | 73% | 19.7% | 92.9% |  |
| CNC(C)[C@H]1CCC2C3CCC4C[C@@H](N(C)C(=O)c5ccccc5)CC[C@]4(C)C3CC[C@@]21C (stereo not given in full) | 34.5% | 47.5% | 81.6 | -5.3% (active) | 22.8% | 9.46% (active) | 38.7% | 42.4% | 0.208% (active) | 31 | -25.6% (active) | -21.7% (active) | 5.05% (active) | -1.52% (active) | 18.4% | 15.4% |  |
| CCCCCCCCCCCCCCCCCCOc1ccccc1CCCOP(=O)(O)OCC[N+](C)(C)C | 11.4% | 64.8% | 75.6 | 89.9% | 15.5% | 84.5% | 93.5% | 95.4% | 87.8% | 77.4 | 91.6% | 69.2% | 60.5% | 44.9% | 50.9% | 13.2% |  |
| Cc1[nH]c(C(=O)Nc2ccc(C(=O)NCCN)cc2OC(C)C)c(Cl)c1Cl | -51.3% (active) | 9.08% (active) | 89.4 | -12.2% (active) | 64.1% |  | 35.1% | 91% | -1.29% (active) | 103 | -17.6% (active) | -89% (active) | 5.44% (active) | -50.1% (active) | -41.7% (active) | 8.19% (active) |  |
| O=c1c2cccc(F)c2sc2c(NCCCNCCO)nc3ccccc3c12 | -16.6% (active) | 32% | 61.8 | 34.9% | 24.2% | 30.1% | 37.8% | 31.5% | 51.8% | 72.6 | 6.93% (active) | -68.1% (active) | 20.2% | 0.842% (active) | -51.7% (active) | 9.05% (active) |  |
| C=CCc1cc(C)ccc1NC(C(=O)NCC(=O)OC)c1ccccc1 (stereo not given) | 95% | 100% | 86.7 | 105% |  | 105% | 106% | 92.7% | 77.2% | 93.7 | 101% | 117% | 89.8% | 101% | 98.7% | 99.4% |  |
| CCCCC[C@H](O)C/C=C1/C(=O)C=C[C@@H]1C/C=C\CCCC(=O)OC | 0.159% (active) | 13.8% |  | 83.9% |  | 11.6% | 88% | 18.7% | 69.3% | 35.3 | -9.31% (active) | 16.1% | 18.6% | 13% | 77.8% | 16.5% | 118 |
| CCCCCCn1c(-c2ccc(C(=O)O/N=C(\N)c3ccc4c(c3)OCO4)cc2)nc(-c2ccccc2)c1-c1ccccc1 | -26.3% (active) | 17.7% | 43.2 | 39.6% | -68.5% (active) | 32.4% | 4.78% (active) | -52.8% (active) | -11.9% (active) | 43.5 |  | 37.8% | 7.05% (active) | 2.68% (active) | 44% | 31.8% |  |
| CCc1cccc2c3c(sc12)C(c1ccc(F)cc1)C(C#N)=C(N)O3 (stereo not given) | 27.3% | 32.9% | 32.6 | 60.4% | 31.1% | 10.9% | 26.7% | 14% | 42.1% | 19.7 |  | 30.3% | 16.1% | 17.7% | 15.4% | 25.1% |  |
| COc1ccc(/C=C2\Oc3cc(OCCN4CCC(Cc5ccccc5)CC4)ccc3C2=O)cc1OC | -1.05% (active) | 39.1% |  | 79.3% | 82.1% | 87% | 74.6% | 70.9% | 60.7% | 64.2 | 76.5% | 40.8% | 49.2% | 49% | -2.67% (active) | 68.2% | 87.8 |
